Assay outcomes (PubChem BioAssay)
IMPase inh: qHTS Assay for Identifying the Cell-Membrane Permeable IMPase Inhibitors; Inositol monophosphatase 1 (Rattus norvegicus), P97697; CHO-M1 cells, IP1 accumulation, HTRF TR-FRET ratio; inhibition (IP1 accumulation), % at 46.1 µM; 120,000 tested, under 10 active; active means well fitted curve in the direction sought with a large enough effect in the signal ratio, not every such curve was filed as active; inconclusive means small, poorly fitted or top-dose-only effect, or a change in a side signal; inactive means no such curve, though single readings can be large or run the other way; the % refers to the signal ratio;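 further: cells stimulated with carbachol in lithium chloride buffer; plate controls were DMSO basal wells for no effect and reference inhibitor wells for full effect; higher means more IMPase inhibition seen as more IP1 and lower FRET ratio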
Target sequence (P97697 whole entry, looked up): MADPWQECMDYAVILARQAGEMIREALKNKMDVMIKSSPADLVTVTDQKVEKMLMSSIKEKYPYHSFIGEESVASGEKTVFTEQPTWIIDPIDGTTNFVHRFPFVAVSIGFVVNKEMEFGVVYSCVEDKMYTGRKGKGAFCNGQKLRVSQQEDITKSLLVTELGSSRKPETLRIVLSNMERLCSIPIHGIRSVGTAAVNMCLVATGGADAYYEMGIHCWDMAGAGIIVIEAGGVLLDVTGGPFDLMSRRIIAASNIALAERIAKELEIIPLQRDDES
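Carbachol-driven Gq signalling in CHO-M1 cells (2000/well) generates IP1. Compounds that block IMPase raise IP1 and so reduce the FRET signal from Eu-anti-IP1 and d2-IP1 after a 10 min room-temperature lysis.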
12-hLO inh: qHTS Assay for Inhibitors of 12-hLO (12-human lipoxygenase); purified 12-hLO, xylenol orange hydroperoxide absorbance; AID 1452, 2008; Polyunsaturated fatty acid lipoxygenase ALOX12 (Homo sapiens), P18054; 0.12% of 150,000 active; Potency, µM (doses to about 57.1 µM), for the others: at the top dose activity change, negative = inhibition, actives largely listed as inhibitors; further: potency means the concentration at half of the fitted maximal effect; nearly all actives have a fitted effect of over 55% in size
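Hydroperoxide formation by human 12-lipoxygenase from 40 uM arachidonic acid was followed colorimetrically via ferric-xylenol orange complex, using the 573/405 nm absorbance ratio. Enzyme concentration was 150 nM, with 30 min reaction at room temperature.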
PNC inhibitor: High Content Assay for Compounds that inhibit the Assembly of the Perinucleolar Compartment; PC3M PTB-GFP, PNC prevalence imaging, 16 h; active compounds read low; activity change (PNC), negative = inhibition, % at 10 µM; 3.1% of 140,000 active; AID 2417, 2010;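 active means readout at or below -70, meaning at least 70% loss of cells showing the perinucleolar compartment, a nuclear body marking cancer cells; inconclusive means readout between -30 and a set limit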;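 further: plate controls were DMSO wells for no effect and camptothecin positive control wells for full effect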
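Read-out is percentage of cells bearing a perinucleolar compartment, from automated 20x imaging of fixed, Hoechst-stained PC3M PTB-GFP cells. Cells were seeded 4 h, then exposed 16 h to compound (23 nl of library stock) in duplicate plates.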
ALDH1A1 inh: qHTS Assay for Inhibitors of Aldehyde Dehydrogenase 1 (ALDH1A1) | Aldehyde dehydrogenase 1A1 (Homo sapiens), P00352 | Purified ALDH1A1, NADH fluorescence, propionaldehyde substrate | Potency, µM (highest dose often 75.3 µM), inactives show at the highest dose activity, negative = inhibition, hits mostly inhibitors | 7.3% of 220,000 active | AID 1030, 2008; active means well fitted inhibition curve with a large enough effect, not every such curve was filed as active; inconclusive means small, poorly fitted or top-dose-only effect, or another doubt; inactive means no such curve, though single readings can be large or run the other way;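 further: potency means the concentration at half of the fitted maximal effect; plate controls were no enzyme wells and a reference inhibitor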
IMPase Li cell: qHTS Assay for Identifying the Cell-Membrane Permeable IMPase Inhibitors: Potentiation with Lithium; CHO-M1 cells, IP1 TR-FRET (IP-One), carbachol + lithium; Potency, µM (titrated, usually from 59.4 µM), for the others: at the highest dose activity, negative = IMPase inhibition, most hits filed as inhibitors; 0.35% of 210,000 active; AID 1457, 2008;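 further: IP1 builds up when IMPase is blocked and the TR-FRET signal falls; potency means the concentration at half of the fitted maximal effect; plate controls were basal vehicle for no effect and high inhibitor control for full effect; nearly all actives have a fitted effect of over 50% in size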
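CHO cells stably expressing M1 receptor (2000/well, cultured 16–30 h) treated 30 min at 37C with compound plus low lithium. Cytosolic IP1 by TR-FRET (665/620 ratio and 620 channel) after 10 min lysis; AC50 by Hill fit.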
HPGD inh: qHTS Assay for Inhibitors of HPGD (15-Hydroxyprostaglandin Dehydrogenase). 15-hydroxyprostaglandin dehydrogenase [NAD(+)] (Homo sapiens), P15428. purified HPGD, NADH fluorescence kinetic, PGE2 substrate. Potency, µM, without a hit: at the highest dose activity change, negative = inhibition, actives largely listed as inhibitors. 4.3% of 150,000 active. AID 894, 2007; active means well fitted inhibition curve with a large enough effect, not every such curve was filed as active; inconclusive means small, poorly fitted or top-dose-only effect, or another doubt; inactive means no such curve, though single readings can be large or run the other way; further: potency means the concentration at half of the fitted maximal effect
Target sequence (P15428 whole entry, looked up): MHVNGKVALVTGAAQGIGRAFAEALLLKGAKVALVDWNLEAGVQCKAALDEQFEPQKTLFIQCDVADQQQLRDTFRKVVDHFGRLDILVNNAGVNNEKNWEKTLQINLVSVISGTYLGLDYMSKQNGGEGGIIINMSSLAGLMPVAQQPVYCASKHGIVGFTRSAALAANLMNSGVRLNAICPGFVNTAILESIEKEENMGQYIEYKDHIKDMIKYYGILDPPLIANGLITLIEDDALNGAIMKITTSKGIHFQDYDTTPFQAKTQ
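NADH formation kinetics: reaction with 30 uM PGE2 and 1 mM NAD+ (final), 20 nM enzyme, Tris-HCl pH 8 with Tween 20, after 15 min compound preincubation at room temperature. Fluorescence change, last versus first of five reads.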
An asterisk follows results filed as active; ? = inconclusive; . = not tested or not shown; [ ] = dose if it differs, or a comment. Shown are actives, neighbours in structure and some others; about 11% of the full set was active somewhere. Unless noted, the call rests on the fitted dose curve; in most records, active means well fitted curve in the direction sought with a large enough effect; inconclusive means small, poorly fitted or top-dose-only effect, or another doubt; inactive means no such curve, though single readings can be large; an effect the other way counts as inactive or inconclusive. Unless noted, on the % scale 0 is the no-effect control and ±100 the full control effect.

SMILES	IMPase inh	12-hLO inh	PNC inhibitor	ALDH1A1 inh	IMPase Li cell	HPGD inh
S=C1SCN(Cc2cccnc2)CN1Cc1cccnc1	.	.	.	14.1µM*	.	.
CCOC(=O)C1CCCN(C(=O)C(C)Oc2ccc(Cl)cc2Cl)C1 (centres undefined)	-4.8	-6.8%	12.9	8.7%	28.8%[38.3 µM]	-7.2%
CCOc1cc(/C=N/NC(=O)CSc2nncn2C)ccc1OCc1ccccc1	.	2.8%	-96.3*	-5.8%	-4.0%	-18.4%
Cc1[nH]c2ccccc2c1SCCNC(=O)c1ccc(Br)o1	-2.1	-4.2%	?	-2.0%	7.4%	14.1µM*
Cc1cc(C(=O)N/N=C2\CC(=O)CC(C)(C)C2)c(C)n1-c1ccc(F)cc1	.	-5.8%	47.2	28.2µM*	-0.8%	-9.6%
CCOC(=O)NC(NC(=S)Nc1ccc(OCC)cc1)C(Cl)(Cl)Cl (centres undefined)	.	-2.2%	31.4	7.3%	-4.7%	-3.0%
CCCCC(NC(=O)c1ccccc1)C(=O)OCC(=O)N1c2ccccc2Sc2ccccc21 (centres undefined)	-0.8	-6.4%	52.0	39.8µM*	3.1%[38.3 µM]	-16.0%
CC(C(=O)Nc1ccccc1-c1ccccc1)N1CCN(C(=O)c2ccccc2)CC1 (centres undefined)	.	.	.	12.6µM*	.	.
CCOC(=O)CSC1=C(C#N)C(=O)NC(c2ccc(OC)cc2)S1 (centres undefined)	7.0	?	10.7	20µM*	-9.5%[38.3 µM]	-15.8%
CCOC(=O)N=Nc1c(O)n(CC(=O)OC)c2ccccc12	.	.	.	7.08µM*	-1.6%	.
CO[C@@H]1COC(=O)C/C=C\[C@@H](C)[C@H](OC)COC(=O)C/C=C\[C@H]1C	.	.	.	10.9%[13.5 µM]	.	.
COC(=O)C1=C(C(=O)OC)[C@@H]2N(C)c3ccccc3[C@@]23C[C@@H](CO)N(C(=O)c2ccco2)C3=N1	.	-0.4%[11.4 µM]	.	-1.9%[13.5 µM]	-0.9%	5.3%
COc1cc2c(cc1C=O)OC(C)C2 (centres undefined)	.	.	.	?	-5.2%	.
CN1/C(=C\C=O)C(C)(C)c2ccccc21	.	.	.	-6.2%	0.8%	.
COc1cccc(C(c2sc3ncnn3c2O)N2CCc3ccccc3C2)c1 (centres undefined)	-4.8	4.9%	9.3	?	2.6%	?
Cc1cc2c(=O)n(Cc3ccco3)c(SCC(=O)N3CCCc4ccccc43)nc2s1	24.2	-5.4%	-5.2	11.2µM*	45.9%[38.3 µM]	-11.6%
CS(=O)(=O)N1CCC2(CC1)CN(Cc1nccs1)C2	.	1.4%	.	2.4%	3.2%	-9.1%
COc1ccc2c(C)cc(SC3CCOC3=O)nc2c1 (centres undefined)	.	.	.	-15.0%	-7.0%	.
O=C(CSc1nnc(SCC(=O)c2ccco2)s1)c1ccco1	3.6	-11.0%	-19.8	?	-6.5%[38.3 µM]	31.6µM*
N#CCCn1c(=O)c(-c2ccc(Cl)cc2)nc2cnc(N3CCOCC3)nc21	.	.	.	?	-5.1%	.
C=CCn1c(SCC(=O)c2c(C)[nH]c3ccccc23)nnc1-c1ccncc1	.	.	.	6.5%	-11.0%	.
CC(=O)Nc1ccc(S(=O)(=O)NCC(=O)OCC(=O)N2CCN(c3ccccc3)CC2)cc1	.	3.5%	49.9	20µM*	-1.1%	-0.3%
CCc1cccc2c(C(=O)COC(=O)C3=NNC(=O)CC3)c[nH]c12	.	.	.	12.8%	4.9%	.
CC1=C(C(=O)Nc2ccc(C)cc2C)C(c2cccs2)n2nc(SCc3cccc(C)c3)nc2N1 (centres undefined)	4.0	.	.	.	.	.
O=C(O)c1ccccc1NS(=O)(=O)c1ccc2c3c(cccc13)C(=O)N2	-3.8	-1.4%	7.0	-2.8%	3.7%[38.3 µM]	-10.6%
SMILES	IMPase inh	12-hLO inh	PNC inhibitor	ALDH1A1 inh	IMPase Li cell	HPGD inh
Cc1ccccc1OCCSCc1nc2ccccc2[nH]1	-14.5	2.1%	?	4.8%	9.3%	-4.5%
CC(=O)Nc1ccc(NC(=O)COC(=O)c2c3c(nc4ccccc24)CCN(Cc2ccccc2)C3)cc1	-9.0	3.3%	11.2	7.08µM*	.	.
CCOc1ccccc1C(=O)Nc1cc2c(cc1N1CCOCC1)n(C)c(=O)n2C	-4.4	.	.	.	.	.
C=CCC(Nc1ccco1)c1ccccc1 (centres undefined)	-7.6	-2.6%	17.9	22.4µM*	29.4%[38.3 µM]	-20.1%
O=C(COC(=O)CN1C(=O)C(=O)c2ccccc21)OCN1C(=O)c2ccccc2C1=O	.	-0.9%	0.0	0.0891µM*	-11.0%	-26.1%
O=C(CN1CCC(n2nnc3cc(F)ccc32)CC1)NCc1ccco1	-7.0	-9.0%	-118.5*	14.1µM*	14.4%[38.3 µM]	-20.5%
CCCCN1C(=O)C2(NNc3ccccc3O2)c2ccccc21 (centres undefined)	2.6	?	?	0.282µM*	47.4%[38.3 µM]	31.6µM*
CC(C)(C)NC(=O)Cc1ccc(S(=O)(=O)N2CCCC2)s1	-6.3	-5.3%	-8.3	-8.5%	24.4%[38.3 µM]	-5.3%
COc1ccc(CC(NC(C)=O)C(=O)NC2CCN(c3ncccc3[N+](=O)[O-])CC2)cc1 (centres undefined)	.	.	.	6.31µM*	4.7%	.
O=C(CC(c1ccccc1)c1ccccc1O)NCc1ccccc1Cl (centres undefined)	.	0.4%	?	-3.8%	23.8%	15.8µM*
Cc1ccc(NC(=S)NNc2ncc(C(F)(F)F)cc2Cl)cc1	-9.2	-13.1%	?	10µM*	-4.7%	-10.0%
Cc1cccc(/N=C/c2nc(-c3ccccc3Br)oc2O)n1	.	.	.	3.55µM*	12.4%	.
COC(=O)C1=C(C(=O)OC)[C@@H]2Nc3ccccc3[C@@]23C[C@@H](C(=O)OC)N(S(=O)(=O)c2cccs2)C3=N1	.	0.0%[11.4 µM]	.	17.4%[13.5 µM]	-4.7%	0.9%
CN1C(=O)OC(C)(C)C1=O	-7.0[20.6 µM]	-1.7%[25.6 µM]	.	-1.4%[20.9 µM]	0.2%	-2.1%
CCCC[C@@H]1C[C@H]1C(NC(=O)c1ccco1)c1ccc(-c2ccccc2)cc1 (some centres undefined)	.	-1.5%	.	-2.4%	-5.4%	-7.2%
COC(=O)c1c(NC(=O)C2c3ccccc3Oc3ccccc32)sc2c1CCC(C(C)(C)C)C2 (centres undefined)	-2.0	.	.	.	.	.
COCc1c(C)cc(C)c(/C=N/O)c1C	7.4	4.5%	32.7	11.6%	-2.8%[38.3 µM]	14.1µM*
CCOC(=O)c1cnc2ccc(Cl)cc2c1Nc1ccc(OCC)cc1	7.1	.	.	.	.	.
Cn1c(=O)c2c(nc(CN3CCN(CCO)CC3)n2CCc2ccccc2)n(C)c1=O	.	.	.	28.2µM*	-6.9%	.
